Measurements reported in PubChem BioAssay (NCI).
Compounds without any hit were thinned out: in the full panel of roughly 83,000, 20% have a hit.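 Single-concentration screen, 48 h exposure, 96-well plates. Endpoint: percent growth. Below 10 = active.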 The source made the active and inactive calls.

What was measured:
Experiment in all cases: NCI-60 one-dose screen, 48 h (100 = growth as untreated, 0 = no growth, -100 = all killed)
Conditions in all cases: 10 µM unless noted
[1] = tested on: SK-MEL-2 melanoma
[2] = tested on: EKVX NSCLC
[3] = tested on: SN12C renal
[4] = tested on: UO-31 renal
[5] = tested on: TK-10 renal
[6] = tested on: ACHN renal
[7] = tested on: A498 renal
[8] = tested on: CCRF-CEM leukemia
[9] = tested on: MOLT-4 leukemia
[10] = tested on: SR leukemia

Measured: growth

O=C(CN1N=C(c2ccc(F)cc2)CCC1=O)Nc1nccs1
inactive: [1] 101% | [2] 98.3% | [3] 96.9% | [4] 87.6% | [6] 107% | [7] 84.1% | [8] 94% | [9] 97.5% | [10] 92.8%
active: [5] -95.6%

Nc1c(C(=O)Nc2ccccc2Cl)sc2nc3c(cc12)CN(Cc1ccccc1)CC3
inactive: [1] 95.6% | [2] 93% | [3] 101% | [4] 99.7% | [5] 98.5% | [6] 104% | [7] 85.4% | [8] 91.7% | [9] 89.6% | [10] 87.1%

O=C1NC(c2ccc(F)cc2)N=C2C(c3ccccc3)=NOC12 (stereo not given)
inactive: [1] 108% | [2] 99.8% | [3] 104% | [4] 97.4% | [5] 106% | [6] 107% | [7] 104% | [8] 102% | [9] 116% | [10] 112%

Cc1cnc(SCc2ccc(Cl)cc2)[nH]c1=S
inactive: [1] 88.5% | [2] 103% | [3] 103% | [4] 93.9% | [5] 95.1% | [6] 104% | [7] 90.7% | [8] 106% | [9] 106% | [10] 89.7%

C=C1C(=O)O[C@H]2[C@H]1CC/C(COC(=O)c1cc3ccccc3o1)=C\CC[C@@]1(C)O[C@@H]21
active: [1] -34.7% | [2] -26.4% | [3] -1.94% | [4] 3.76% | [6] 7.04% | [8] 1.96% | [9] -9.79% | [10] -1.95%
inactive: [5] 39.2% | [7] 103%

CCC[S@](=O)c1ccc2nc(NC(=O)OC)[nH]c2c1
inactive: [1] 99.2% | [2] 95.3% | [3] 100% | [4] 96.8% | [5] 91.7% | [6] 103% | [7] 95.1% | [8] 96.2% | [9] 79.6% | [10] 75.3%

CN(C)C1=NCCN1
inactive: [1] 81.5% | [2] 103% | [3] 104% | [4] 96.2% | [5] 93.6% | [6] 111% | [7] 107% | [8] 90.2% | [9] 92.6% | [10] 108%

CCCCn1c2cc(OCc3cn(-c4ccc(Cl)cc4)nn3)ccc2c2ccnc(C)c21
active: [4] -16.3% | [6] -47.5% | [9] 6.26% | [10] -4.92%
inactive: [1] 74.5% | [2] 44.4% | [3] 10.5% | [5] 15.6% | [7] 62.8% | [8] 30.5%

Cc1cc(C)nc(NS(=O)(=O)c2ccc(Nc3ccc4c5c(n(CCCN(C)C)c(=O)c4c3)-c3ccccc3C5=O)cc2)n1
inactive: [1] 108% | [2] 90.5% | [3] 85% | [4] 88.9% | [5] 87.9% | [6] 89.7% | [7] 90.7% | [8] 42.2% | [9] 15.2% | [10] 23.4%

[2H]c1cc2c(c([2H])c1F)/C(=C/c1[nH]c(C)c(C(=O)NCCN(CC)CC)c1C)C(=O)N2
inactive: [1] 14.7% | [2] 44.7% | [3] 24.4% | [4] 12.3% | [5] 62.1% | [6] 25.4% | [7] 52.6% | [8] 69.5% | [9] 20.3%
active: [10] 0.469%

C=C1C(=O)O[C@H]2[C@H]1CC/C(COC(=O)CCC(=O)OC/C1=C/CC[C@@]3(C)O[C@H]3[C@H]3OC(=O)C(=C)[C@@H]3CC1)=C\CC[C@@]1(C)O[C@@H]21
inactive: [1] 60.8% | [2] 44.5% | [5] 25% | [7] 114%
active: [3] 5.32% | [4] 0.355% | [6] -21.8% | [8] -8.57% | [9] 1.24% | [10] 0.484%

COc1ccc2cc(/C=C3\N=C(c4cc(OC)c(OC)c(OC)c4)OC3=O)c(OC)nc2c1
inactive: [1] 106% | [2] 103% | [3] 94.2% | [4] 95.8% | [5] 106% | [6] 101% | [7] 99.5% | [8] 111% | [9] 94.8% | [10] 95.8%

COc1ccc(-c2nnc(N3CCN(C(=O)CN4CCN(c5ccc(OC)cc5)CC4)CC3)nc2-c2ccc(OC)cc2)cc1
active: [1] -63.6% | [3] -72.7% | [4] -64.4% | [8] -50.7% | [9] -54.2% | [10] -54.2%
inactive: [2] 41.5% | [5] 28.6% | [6] 54.6% | [7] 98.1%

CCOC(=O)C1=C(C)n2nc(CC#N)c(C#N)c2NC1c1ccc(CC)cc1 (stereo not given)
inactive: [1] 106% | [2] 82.4% | [3] 100% | [4] 65.4% | [5] 109% | [6] 98.7% | [7] 104% | [8] 101% | [9] 104% | [10] 104%

C=C(C)[C@@H]1CC[C@]2(C(N)=O)CC[C@]3(C)[C@H](CC[C@@H]4[C@@]5(C)CCCNC(C)(C)[C@@H]5CC[C@]43C)[C@@H]12
active: [10] 3%
inactive: [1] 105% | [2] 87.5% | [3] 77.7% | [4] 84.4% | [5] 107% | [6] 88.9% | [7] 99% | [8] 52.5% | [9] 48.9%

O=C(Nc1nc2ccc(C(F)(F)F)cc2s1)c1cc(Cl)ccc1O
active: [1] -11.4% | [2] -1.23% | [3] 9.78% | [4] 7.2% | [5] 4.94% | [6] 2.6% | [7] -26.8% | [9] 1.46% | [10] 0.767%
inactive: [8] 15%

COC(=O)c1ccc2c(c1)NC(=O)[C@@H]1CCCN21
inactive: [1] 95% | [2] 94.1% | [3] 101% | [4] 88.1% | [5] 127% | [6] 103% | [7] 90.4% | [8] 99.5% | [9] 84.1% | [10] 81.5%

C=C1C(=O)O[C@H]2[C@H]1CC/C(COC(=O)Nc1nc3ccccc3[nH]1)=C\CC[C@@]1(C)O[C@@H]21
inactive: [1] 68.1% | [2] 58.7% | [3] 67.4% | [4] 43.1% | [5] 46.3% | [6] 32.5% | [7] 102% | [9] 45.9% | [10] 16.2%
active: [8] 6.53%

COC(=O)c1oc2c(C(=O)/C=C/c3ccc(OC)cc3)c(OCCCN3CCCCC3)ccc2c1C
active: [8] -46.2% | [9] -31.4% | [10] -31%
inactive: [1] 53.5% | [2] 28% | [3] 22.5% | [4] 12.2% | [5] 35.2% | [6] 28% | [7] 83.6%

COc1ccc(C2C(c3ccccc3)C(=O)N2c2cc(OC)c(OC)c(OC)c2)cc1I (stereo not given)
active: [7] -2.63% | [8] 7.6% | [9] 7.85% | [10] 8.89%
inactive: [1] 56.3% | [2] 61.9% | [3] 33% | [4] 18.7% | [5] 75.1% | [6] 26.5%

CC(=O)c1c(OCC#N)ccc2c(C)cc(=O)oc12
inactive: [1] 95.6% | [2] 105% | [3] 102% | [4] 114% | [5] 118% | [6] 99.8% | [7] 101% | [8] 105% | [9] 101% | [10] 87.1%

COc1cc(/C=C/C(=O)c2ccc(NC(=O)CSc3nnc(-c4cc(OC)c(OC)c(OC)c4)n3-c3ccccc3)cc2)cc(OC)c1OC
inactive: [1] 32.1% | [2] 31.3% | [3] 41% | [5] 45.1% | [6] 17.9%
active: [4] -50.3% | [7] -12.1% | [8] 6.02% | [9] 5.18% | [10] 2.13%

C=C1C(=O)O[C@H]2[C@H]1CC/C(COC(=O)n1ccnc1)=C\CC[C@@]1(C)O[C@@H]21
inactive: [1] 89.4% | [2] 80.9% | [3] 96.2% | [4] 73.3% | [5] 94.7% | [6] 82.8% | [7] 125% | [8] 74.3% | [9] 83.4% | [10] 77.5%

C=C(C)[C@@H]1CC[C@]2(C(=O)n3ccnc3)CC[C@]3(C)[C@H](CC[C@@H]4[C@@]5(C)CCCNC(C)(C)[C@@H]5CC[C@]43C)[C@@H]12
active: [8] 0.353% | [9] -15.9% | [10] -33%
inactive: [1] 53.5% | [2] 61.9% | [3] 29.6% | [4] 43.8% | [5] 70.5% | [6] 46.6% | [7] 84%

Cc1nccc2c3ccc(OCc4cn(-c5ccc(Br)cc5)nn4)cc3n(CC(C)C)c12
inactive: [1] 53% | [2] 59.5% | [3] 61.5% | [4] 38.4% | [5] 41.1% | [6] 61.9% | [7] 53% | [8] 35.1%
active: [9] 2.93% | [10] -13.9%

O=c1nc(-c2ccccc2)c2cc(-c3ccc(N4CCCC4)nc3)ccc2[nH]1
inactive: [1] 37.5% | [2] 71.1% | [3] 83.9% | [4] 63.6% | [5] 88.5% | [6] 82.6% | [7] 46.6% | [8] 54.5% | [9] 44% | [10] 18.2%
